Experimental findings from PubChem BioAssay AID449762 (Southern Research Specialized Biocontainment Screening …, 2010) are described below.

In all, about 330,000 compounds went through this assay and about 1,900 (0.58%) were called active. Another 4% or so got no clear call; they are omitted. A selection follows. Entries with a potency or affinity are not part of this list. Values without a mark were called inactive. No stated cut-off is given here; in the data, inconclusive means inhibition above about 70% without an active follow-up result; inactive means below that.

This assay is described as follows: M. tuberculosis growth inhibition, HTS (AID 449762).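 Further: bacterial growth assessed after seven days of incubation.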 Conditions: M. tuberculosis H37Rv growth inhibition, 7H9 media; at 25 µM; stronger effect = higher value.
As for `O=C(Nc1nc2ccc(S(=O)(=O)N3CCCC3)cc2s1)c1ccco1`, the inhibition – broadly, the drop in the measured response relative to a control, in per cent – is -2.95%.

For `COc1ccccc1-n1c(/C=C/c2ccccn2)nc2ccccc2c1=O`, the inhibition was -5.93%.

Turning to `CC(C)N(C(=S)Nc1cc(S(=O)(=O)N2CCOCC2)ccc1Cl)c1ccccc1`, the inhibition is -5.84%.

`Cc1cc(NC(=O)c2cc(-c3cccs3)nc3ccccc23)no1`: the inhibition is -0.3%.

`NNC(=O)c1cc(-c2cccs2)nc2ccccc12`: the inhibition is 9.4%.

For `CC(C)N(C1=N/C(=C\c2ccco2)C(=O)N1c1ccccc1)C(C)C`, the inhibition is -0.07%.

With `Cc1noc(C(F)(F)F)c1C(=O)NNC(=O)c1cccc(C(F)(F)F)c1`, the inhibition is 3.93%.

Regarding `CCOC(=O)C1C(=O)NC(SCC(=O)Nc2nccs2)=C(C#N)C1c1ccccc1OCC` (stereo not drawn), the inhibition was 55.1%.

`CC1CCCCN1CCNC(=O)C1CCCN(S(=O)(=O)c2cccc3nsnc23)C1` (stereo not drawn): the inhibition is 3.33%.

As to `CN(C)c1nc(NCc2ccccc2)nc(N/N=C/c2ccc(Cl)cc2Cl)n1`, the inhibition is 9.37%.

In the case of `CN(C)c1nc(NCc2ccccc2)nc(N/N=C/c2ccc(Br)cc2)n1`, the inhibition was 3.27%.

In the case of `COc1ccc(N2CC(C(=O)O)CC2=O)cc1` (stereo not drawn), the inhibition was -12.1%.

For `CCC(=NCc1ccccc1)c1c(C(F)(F)F)[nH]n(-c2nc3ccccc3s2)c1=O`, the inhibition was -0.69%.

For `COc1ccc(CN=C(C)c2c(C(F)(F)F)[nH]n(-c3nc4ccccc4s3)c2=O)cc1`, the inhibition is -13.3%.

As for `COc1ccccc1NC(=O)CSc1nn2c(=O)c(C)nnc2s1`, the inhibition was -20.7%.

`Cc1cc(C)nc(SCCCNCc2c(F)cccc2Cl)n1`: the inhibition is 0.32%.

As for `Cc1ccc(-n2c(C)nc3ccsc3c2=O)cc1`, the inhibition was 9.48%.

With `Cc1ccc(-n2c(Cl)c(Cl)[nH]c(=O)c2=O)cc1`, the inhibition is -6.67%.

For `Cc1noc(C)c1COc1ccccc1C(=O)N1CCN(S(=O)(=O)c2ccccc2C(F)(F)F)CC1`, the inhibition is -1.24%.

Consider `COC(=O)c1cccc(NC(=O)Cc2ccccc2[N+](=O)[O-])c1C`, for which the inhibition was 2.19%.

On to `OC(Cn1cncn1)c1ccc(Cl)cc1` (stereo not drawn), for which the inhibition was -4.52%.

`O=C(NCc1ccccc1)NC12CC3CC(CC(C3)C1)C2`: the inhibition is -2.17%.

Turning to `Cc1ccc(CNC(=O)NC23CC4CC(CC(C4)C2)C3)cc1`, the inhibition is 7.32%.

Take `Cc1noc(C)c1COc1ccc(C(=O)OCC(=O)NC2CCCCC2C)cc1` (stereo not drawn): the inhibition was 48.8%.

Turning to `Cc1noc(C)c1COc1ccc(C(=O)OCC(N)=O)cc1`, the inhibition is 12.9%.

For the compound `Cc1ccc(N2CC(C(=O)NC3=NCCS3)CC2=O)cc1` (stereo not drawn), the inhibition is 4.82%.

In the case of `CCc1ccc2oc(-c3ccc(OC)cc3)cc(=Nc3cccc(C(=O)O)c3)c2c1`, the inhibition is 39.4%.

As for `COc1ccc(-c2cc(=Nc3c(C)n(C)n(-c4ccccc4)c3=O)c3ccccc3o2)cc1`, the inhibition was 35.5%.

On to `CNC(=O)c1cnn(-c2nc(-c3ccc(OC)cc3)cs2)c1C(F)(F)F`, for which the inhibition is 9.09%.

As to `CCN1CCc2c(OCC(=O)Nc3ccccc3)cccc2C1=O`, the inhibition is -8.51%.

Regarding `COc1cccc(-c2cc(C(F)(F)F)nc(N3CCC(C)CC3)n2)c1`, the inhibition is 2.81%.

For `COc1ccc(CNC(=O)COC(=O)C2=COCCO2)cc1`, the inhibition was 12.1%.

Consider `CC(=O)c1cccc(NC(=O)COC(=O)C2=COCCO2)c1`, for which the inhibition was -0.86%.

Turning to `O=C(COC(=O)C1=COCCO1)NCc1ccc(F)cc1`, the inhibition is 5.31%.

`O=C(COC(=O)C1=COCCO1)Nc1ccccc1`: the inhibition is 65.9%.

For the compound `CCCCN1C(=N)N([C@@H](C)CN2CCC[C@H]2CN2C(N)=NC[C@@H]2Cc2ccccc2)C[C@H]1Cc1ccccc1`, the inhibition is 67.2%.

As for `CCCCN1C(=N)N([C@@H](CCC)CN2CCC[C@H]2CN2C(N)=NC[C@@H]2Cc2ccccc2)C[C@H]1[C@H](C)CC`, the inhibition is 4.76%.

With `Cc1nc2ccc(NC(=O)N3CCN(c4ccccn4)CC3)cc2s1`, the inhibition was -4.34%.

In the case of `O=C(O)c1ccc(N=NN2CCCC2)cc1`, the inhibition is -3.03%.

With `CC1CCc2sc(C(=O)NC3CCCCC3)cc2C1` (stereo not drawn), the inhibition was -9.17%.

`CNC(=O)c1cc2c(s1)CCCCCC2`: the inhibition was -5.87%.

Turning to `Nc1cccc(-c2ccc(CO)o2)c1`, the inhibition was 10.1%.

For `NC(=O)C1CCN(CC(=O)N2N=CCC2c2ccccc2)CC1` (stereo not drawn), the inhibition was -1.72%.

As for `CCC(=O)N1CCc2cc(S(=O)(=O)N3CCCC3)ccc21`, the inhibition was -9.42%.

For the compound `Cc1occc1C(=O)NN=C1C2CC3CC(C2)CC1C3`, the inhibition is -8.34%.

Take `COc1cc2[nH]c3c(N4CCC(C(N)=O)CC4)ncnc3c2cc1OC`: the inhibition was 6.79%.

As to `COc1cc2[nH]c3c(N4CCN(c5ccc(Cl)cc5)CC4)ncnc3c2cc1OC`, the inhibition is -5.15%.

For `Cc1ccc2[nH]c3c(N4CCOCC4)ncnc3c2c1`, the inhibition is -3.57%.

As to `Cc1ccc2c(c1)[nH]c1c(N3CCN(Cc4ccccc4)CC3)ncnc12`, the inhibition is 3.28%.

As to `COc1ccc(N2CCN(c3ncnc4c3[nH]c3ccccc34)CC2)cc1`, the inhibition was -0.78%.

Consider `COc1ccc2[nH]c3c(N4CC(C)OC(C)C4)ncnc3c2c1` (stereo not drawn), for which the inhibition was -0.53%.

In the case of `O=C(COC(=O)c1ccccc1NS(=O)(=O)c1cccs1)NC1CCCCC1`, the inhibition is 4.13%.

`CCCCOc1ccc(C(=O)NCC(=O)NC2CCC(C)CC2)cc1` (stereo not drawn): the inhibition was 9.03%.

With `Cc1c(NC(=O)Nc2ccc(C(C)(C)C)cc2)c(=O)n(-c2ccccc2)n1C`, the inhibition is 1.52%.

Take `Cc1cc(NC(=O)C(C)C)ncc1NC(=O)c1ccco1`: the inhibition was 4%.

For the compound `Cn1c(SCc2ccccn2)nnc1-c1cnccn1`, the inhibition is -3.38%.

Take `O=S(=O)(Nc1ccccc1N1CCOCC1)c1c(F)cc(F)cc1Br`: the inhibition is -10.8%.

With `CCN(C[C@H]1N[C@@](Cc2ccccc2)(C(=O)OC)[C@H]2C(=O)N(Cc3ccccc3)C(=O)[C@@H]12)C(=O)Nc1ccc(F)cc1`, the inhibition was 3.17%.

Turning to `CCN(C[C@H]1N[C@@](CC)(C(=O)OC)[C@H]2C(=O)N(Cc3ccccc3)C(=O)[C@@H]12)C(=O)Nc1ccc(C(F)(F)F)cc1`, the inhibition is -6.29%.

`O=C(/C=C/c1ccc(OCCCF)cc1)Nc1ccnc(-c2cccnc2)n1`: the inhibition was -3.34%.

Take `COc1ccc(CNC(=O)/C=C/c2ccc(OCCCF)cc2)cc1`: the inhibition is 0.02%.

Take `CC(C)(C)NC(=O)C(=O)NNC(=O)c1ccco1`: the inhibition is -5.31%.

For the compound `Cc1ccccc1N(CC(=O)NCc1ccncc1)S(C)(=O)=O`, the inhibition was 1.64%.

Turning to `CSc1ccc(C(=O)C2CCCN(C(=O)c3nonc3C)C2)cc1` (stereo not drawn), the inhibition is 12.6%.

`CSc1ccc(C(=O)C2CCCN(C(=O)c3ccc4c(c3)OCO4)C2)cc1` (stereo not drawn): the inhibition was 1.02%.

In the case of `Cc1ccc(Cn2c([N+](=O)[O-])cnc2C)cc1`, the inhibition was 2.64%.

As to `Cc1ccc(S(=O)(=O)N(C)CC(=O)Nc2ccc3c(c2)OCO3)cc1`, the inhibition is -3.43%.

For `Cc1ccc(C(=O)OCN2C(=O)c3ccccc3C2=O)c(O)c1`, the inhibition was 2.23%.

Turning to `COc1ccccc1NC(=O)C12CC3CC(C1)CC(c1ccc(C)cc1)(C3)C2`, the inhibition is -6.68%.

With `CNC(=O)C12CC3CC(C1)CC(c1ccc(C)cc1)(C3)C2`, the inhibition was 5.19%.

On to `COCC1CCN(Cc2nc(Cc3ccccc3Cl)no2)CC1`, for which the inhibition is 4.51%.

With `COC(=O)Cn1c(=NC(=O)C(C)(C)C)sc2c(C)cc(C)cc21`, the inhibition was -0.87%.

Regarding `CC(C)C[C@]1(c2ccccc2)ON(c2ccccc2C(F)(F)F)C1=O`, the inhibition is -1.86%.

Regarding `CC[C@]1(c2ccccc2C)ON(c2ccccc2C(F)(F)F)C1=O`, the inhibition is 0.115%.

In the case of `CN1CCN(CCCNC(=O)CCCOc2cc(=O)n(C)c3ccccc23)CC1`, the inhibition is -3.75%.

As for `CCCCCCCN1C(N(C)C)=NC[C@@H]1Cc1ccccc1`, the inhibition was 1.63%.

Consider `Cc1cccc(-n2ccc(=O)c(C(=O)Nc3ccc(S(=O)(=O)Nc4nccc(C)n4)cc3)n2)c1`, for which the inhibition is 6.8%.

For the compound `CCOC(=O)c1cccc(NS(=O)(=O)c2c(C)[nH]c(C)c2C(=O)N2CCCC2)c1`, the inhibition was 12.7%.

With `Cc1cc(NC(=O)/C(C#N)=C/c2ccc(-c3ccc(SC(F)F)cc3)o2)n(-c2ccccc2)n1`, the inhibition is 4.12%.

For the compound `COC(=O)/C(C#N)=C/c1ccc(-c2ccc(S(N)(=O)=O)cc2)o1`, the inhibition is -0.94%.

With `C=CCn1c(O)c(C(C)=Nc2cccc(C(=O)O)c2)c(=O)[nH]c1=O`, the inhibition is -1.56%.

In the case of `Cc1cc(C(=O)NNC(=O)c2sccc2C)c(C)o1`, the inhibition is -4.39%.

For `CCN1CCN(C(c2cccs2)C(C)NS(=O)(=O)c2ccc(Br)cc2)CC1` (stereo not drawn), the inhibition was -2.6%.

Regarding `O=C(Nc1nccs1)c1ccc(S(=O)(=O)N2CCCCC2)cc1`, the inhibition is -7.33%.

For `CSCCC(NC(=O)COc1ccccc1)C(=O)NCCOc1ccc(C)cc1` (stereo not drawn), the inhibition is 1.39%.

`COc1ccc(OC)c(S(=O)(=O)Nc2cc3c4c(c2)CCC(=O)N4CCC3)c1`: the inhibition was -8.72%.

`CC(=O)c1c(C(C)=O)c(C)n(-c2cccc([N+](=O)[O-])c2)c1C`: the inhibition was 4.11%.

With `Cc1cc(C(=O)CCl)c(C)n1-c1c(C)n(C)n(-c2ccccc2)c1=O`, the inhibition was 64.9%.

Regarding `N#CCCCCn1c(-c2cncs2)nc2ccccc21`, the inhibition was -10.4%.

As to `Oc1ccc(C=NCCc2ccccc2)cc1`, the inhibition is 0.33%.

Turning to `CCSc1nc2ccccc2n1Cc1cccc([N+](=O)[O-])c1`, the inhibition is -1.33%.

Turning to `Cc1ccc(OC(=O)c2ccc(C)c(C)c2)cn1`, the inhibition is 38.4%.

Take `CCCCOc1ccc(C(=O)Oc2cccnc2)cc1`: the inhibition was 50%.
